Screening data from PubChem BioAssay.
TDP1 cell CPT: growth inhibition of DT40 Tdp1-/-;hTDP1 cells with camptothecin (screen for TDP1 inhibitors); chicken DT40 Tdp1-/-;hTDP1 cells + 20 nM CPT, ATP luminescence, 48 h; Potency, µM (doses to about 46.2 µM), for inactives: at the highest dose activity change, negative = growth inhibition, actives largely listed as inhibitors; 420,000 compounds, 12% hits; AID 686979; also: potency is read from the fitted curve at half-maximal effect; % is scaled to controls: 0 for no effect and ±100 for the full control effect; nearly all actives have a fitted effect of over 55% in size
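Chicken DT40 Tdp1-/- cells stably complemented with human TDP1 were seeded at 400 cells/well in medium containing 20 nM camptothecin, exposed to pin-transferred compounds, and grown at 37 °C for at least 48 hr. Viability was read as ATP luminescence.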
HepG2 viability: counter-screen for TGF-b inhibitors: cytotoxicity in HepG2 cells; AID 588856; 410,000 compounds, 0.76% hits; HepG2 CAGA-GFP viability, ATP luminescence, 18 h; Potency, µM (top dose mostly 46.1 µM), without a hit: at the highest dose activity change, negative = cytotoxicity, hits mostly cytotoxic; also: potency is read from the fitted curve at half-maximal effect
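CellTiter-Glo luminescence gave cytotoxicity after 18 hours at 37 degrees C. The cells were HepG2 CAGA-GFP in 1% FBS DMEM, stimulated with 500 pg/mL TGF-beta after compound addition. %Activity was normalised to no-cell wells (complete cell-killing) and DMSO (no toxicity), and curves were fitted and classified.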
ASM inhibitor: human S-ASM enzyme inhibition | P17405 | placental ASM, HMU-PC fluorogenic substrate, 60 min | Potency, µM (titrated, usually from 57.5 µM), for inactives: at the highest dose activity change, negative = inhibition, actives largely listed as inhibitors | 340,000 compounds, 0.006% hits; also: potency is read from the fitted curve at half-maximal effect
Target sequence (P17405 47-631 limits assumed): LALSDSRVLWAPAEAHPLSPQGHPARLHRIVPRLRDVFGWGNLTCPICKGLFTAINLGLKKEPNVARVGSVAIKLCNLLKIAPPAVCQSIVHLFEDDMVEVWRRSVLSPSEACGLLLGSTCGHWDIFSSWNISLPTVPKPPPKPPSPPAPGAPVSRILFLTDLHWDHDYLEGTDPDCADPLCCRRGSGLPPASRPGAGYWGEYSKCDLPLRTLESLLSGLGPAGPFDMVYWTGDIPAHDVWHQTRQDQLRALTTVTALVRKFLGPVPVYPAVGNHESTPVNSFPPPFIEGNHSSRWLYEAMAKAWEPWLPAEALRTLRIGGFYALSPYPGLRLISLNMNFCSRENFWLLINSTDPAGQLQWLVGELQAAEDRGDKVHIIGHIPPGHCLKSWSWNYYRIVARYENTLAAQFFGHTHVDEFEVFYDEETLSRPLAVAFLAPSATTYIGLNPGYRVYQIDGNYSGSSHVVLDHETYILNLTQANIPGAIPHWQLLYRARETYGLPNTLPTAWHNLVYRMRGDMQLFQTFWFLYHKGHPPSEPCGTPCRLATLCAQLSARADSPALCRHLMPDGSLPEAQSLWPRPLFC
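Steps: dispense placental human ASM, pin compound, wait 10 min at room temperature, add HMU-PC0 substrate at 9 uM final, incubate 60 min at 37 °C, add stop solution raising pH to 10, read fluorescence.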
IL-1B inflam inh: inhibitors of inflammasome signaling (IL-1 beta secretion). THP-1 LPS/ATP IL-1B secretion, AlphaLISA, 16 h; hits give low values. 360,000 compounds, 4.7% hits. activity change, % at 57.5 µM. AID 743279; in the data active = activity change below about -50%; inconclusive = mostly about -30% to -49%; also: % is scaled to controls: 0 for no effect and ±100 for the full control effect
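Secreted IL-1B measured by AlphaLISA bead assay after 16 h compound exposure of THP-1 cells; compounds (final up to 57.5 uM) added 1 h before LPS (250 ng/mL) and ATP (1.25 mM) stimulation; lower signal means less secretion.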
TGFb inhibitor: blocks TGF-b signaling. HepG2 CAGA-GFP TGF-b/SMAD3 reporter, GFP fluorescence, 18 h; TGF-beta stimulated, 500 pg/mL final. Potency, µM (series often up to 46.1 µM), inactives show top-dose activity, negative = inhibition, actives largely listed as inhibitors. 410,000 compounds, 1.2% hits; also: potency is read from the fitted curve at half-maximal effect; % is scaled to controls: 0 for no effect and ±100 for the full control effect; nearly all actives have a fitted effect of over 65% in size
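TGF-beta reporter screen: HEPG2 CAGA-GFP, 1% FBS, 500 pg/mL TGF-beta final, 18 h; per-cell GFP summed per well; curves fitted and categorized by class.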
TDP1 cell noCPT: qHTS for Inhibitors of human tyrosyl-DNA phosphodiesterase 1 (TDP1): qHTS in cells in absence of CPT | DT40 Tdp1-/- hTDP1 cells, no CPT, ATP luminescence, 48 h | Potency, µM (series often up to 46.2 µM), inactives show at the highest dose activity change, negative = growth inhibition, usual class: inhibitors | 420,000 compounds, 15% hits; also: potency is read from the fitted curve at half-maximal effect; % is scaled to controls: 0 for no effect and ±100 for the full control effect; nearly all actives have a fitted effect of over 55% in size
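A cellular qHTS used chicken DT40 cells lacking endogenous Tdp1 but carrying stably transfected human TDP1. Compounds were applied without camptothecin, and cell growth kinetics were judged by ATP-dependent luminescence after ≥48 hr.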
Active calls of the source: *; ? = inconclusive; . = no result given; [ ] = another dose, or the depositor's remark. Most compounds without a hit are left out; they make up all but 19% or so of the library. Unless noted, calls follow the shape of the dose curve; as a rule, active = well fitted curve in the direction sought with a large enough effect; inconclusive = small, poorly fitted or top-dose-only effect, or another doubt; inactive = no such curve, though single readings can be large; an effect the other way counts as inactive or inconclusive.

SMILES	TDP1 cell CPT	HepG2 viability	ASM inhibitor	IL-1B inflam inh	TGFb inhibitor	TDP1 cell noCPT
COC(=O)c1cccnc1-n1c(=O)c2cccnc2n(Cc2cccc([N+](=O)[O-])c2)c1=O	?	-55%	7%	0	5%	12µM*
O=S(=O)(Nc1c(Br)cc(Br)c2cccnc12)C1CC1	.	-26%	.	.	0%	.
CN1CCN(Cc2nc3ccccc3c(=O)n2CC#N)CC1	0%	14%	5%	9	18%	0%
NC(=O)C1CCN(CCC(=O)Nc2ccc(F)c(F)c2)CC1	6%	5%	5%	-6	-11%	-3%
COc1ccc2oc(=O)cc(CN(C)Cc3ccccc3)c2c1	?	-14%	2%	-10	-7%	?
C#CCNC(=O)C1=C[C@@H](c2ccc(C#C)cc2)[C@H](CCCO)[C@@H](OCC)O1	-24%	-1%	3%	1	-2%	-22%
COc1ccc(CN2CCOc3ccc(C(O)c4cccnc4)cc3C2)cc1O (stereo unspecified)	4%[9.04 µM]	.	.	.	.	-19%
CCOC(=O)C1CCCN(c2c(C(=O)c3ccc(OCC)cc3)cnc3ccccc23)C1 (stereo unspecified)	18µM*	-36%	.	.	-28%	?
O=c1c2ccccc2nc(COc2ccccc2)n1/N=C/c1ccc(O)cc1O	?	-16%	-15%	204	?	23µM*
Cc1cc(C)cc(NC(=O)Nc2cccs2)c1	?	-37%	.	.	.	?
COc1ccc(N2C(=O)/C(=C/c3ccc([N+](=O)[O-])cc3)N=C2C)c(OC)c1	3.7µM*	2%	-4%	8	2%	2.1µM*
Cc1ccsc1C(=O)Nc1nnc(-c2ccco2)o1	?	-17%	0%	9	?	-109%
O=C(Nc1ccc(Br)cc1)Nc1ccccc1Cl	15µM*	-12%	-2%	?	-20%	10µM*
CCOc1cc(/C=N/NC(=O)c2cc(C)n(-c3ccc(F)cc3)c2C)ccc1O	16µM*	0%	146%	11	?	21µM*
COc1cc(OC)c(-c2oc3ccccc3c(=O)c2O)c(OC)c1	8.2µM*	4%	7%	9	?	7.3µM*
COc1ccc(-n2nc(C(=O)NCC(=O)NCCC3=CCCCC3)c3ccccc3c2=O)c(OC)c1	4%	-2%	-2%	27	-3%	-17%
Cc1cc(NC(=O)c2cnn(-c3ccccc3)c2-n2cccc2)ccc1Br	18µM*	-1%	.	.	2%	?
COc1cc(C(=O)NCC(=O)N/N=C/c2c(C)[nH]c3ccccc23)cc(OC)c1OC	?	-8%	-5%	-4	-6%	26µM*
O=C(c1ccccc1)c1ccc(OCC(O)CN2CCOCC2)cc1 (stereo unspecified)	-6%	-12%	-1%	-4	17%	-23%
Cc1cc(C)c(S(=O)(=O)c2ccc(C(C)(C)C)cc2)c(Cl)n1	?	-13%	-9%	31	-16%	-14%
O=C(Nc1ccccc1N1CCCCC1)c1ccc(F)c(S(=O)(=O)N2CCOCC2)c1	16µM*	0%	-2%	21	2%	21µM*
Cc1cc(Cl)ccc1NC(=O)c1cc2ccccn2n1	?	-1%	.	.	3%	?
CC(NC(=O)c1c2c(nc3ccccc13)C(=O)N(C1CCCCC1)C2)c1ccccc1 (stereo unspecified)	16µM*	-16%	.	.	25%	18µM*
Cc1ccc(NC(=O)Nc2ccc(F)cc2)cc1Cl	?	-5%	-1%	?	-7%	23µM*
CCCCC(=O)Nc1ccc2c(c1)nc(CN1CCN(C(=O)OCC)CC1)n2C	?	-15%	-1%	26	-17%	-29%
